PubChem BioAssay AID1345085 (National Center for Advancing Translational Sciences (NCATS), 2018)
Records with an inconclusive call do not appear. Activity calls are given as the source filed them. The call rests on the fitted dose curve; in most records, active means well fitted cell-killing curve with a large enough effect; inconclusive means small, poorly fitted or top-dose-only effect, or effect the other way; inactive means no such curve, though single readings can be large or run the other way.

Tested on: Es-2
Assay: Confirmatory qHTS for gynecologic anti-cancer compounds from libraries of approved drugs and bioactive compounds; further: nearly all actives have a fitted effect of over 55% in size
Settings: gynecologic cancer cell panel viability, ATPlite luminescence, 48 h; series mostly up to 57.6 µM
Source text: National Center for Advancing Translational Sciences [NCATS] Assay Overview: Chemotherapeutic drug responses vary from cancer to cancer and from patient to patient. These variations could be caused by a number of factors including patient genomic background, tumor mutations, tumor heterogeneity, and aspects of drug treatment. Chemotherapeutic drug resistance is also a common issue and can lead to ineffective treatment and patient death. Here we have profiled the cell killing effects of thousands of compounds to characterize the responses in three gynecological cancers, identify cancer-selective compounds, and understand the diversity of responses to these compounds from pan-cancer suppressors to single cell line selective compounds. In this assay, we screened a 7,914 compound drug library that included approved drug and bioactive compounds in six ovarian, three cervical, and two placental cancer cell lines using the ATPlite assay for cell viability. ATPlite is a luminescence based assay reliant on the conversion of a luciferase substrate to light in the presence of ATP. As a cytotoxic compound will suppress growth and decrease the number of cells, the concentration of ATP will decrease, and less light signal will be detected in the well. Hits were selected from the primary screen for follow-up confirmation. For the confirmation screens, the ovarian cancer cell lines included CAOV-3, SK-OV-3, SW 626, ES-2, PA-1, and TOV-21G. The cervical cancer cell lines included HeLa, Ca Ski, and C-33 A. The placental cancer cell lines included JEG-3 and JAR. HEK 293T cells were used as the control cell line to determine the selectivity index. The ATPlite assay was used to determine the IC50 values.
Assay Protocol Summary: 1,000 cells in 4 uL of media were dispensed into white, solid bottom 1536-well plates using a Multidrop Combi (Thermo Scientific). The Assay plates were incubated for 16 hours at 37 C with 5% CO2 in assay plates, followed by the addition of 23 nL of DMSO or drug dissolved in DMSO. . Each compound was assayed in 11 concentrations (1:3 dilution) from 57.5 uM to 0.977 nM, using the automated Wako 1536 Pin Tool workstation and incubated at 37 C with 5% CO2 48 hours. 4 uL of ATPlite, the ATP monitoring reagent, was then added to the each well of the assay plates using the Multidrop Combi reagent dispenser followed by incubation for 15 minutes at room temperature. The resulting luminescence was measured using the ViewLux plate reader.
On the % scale 0 is the no-effect control and ±100 the full control effect; potency means the concentration at half of the fitted maximal effect.

| SMILES | Potency | activity change, negative = viability loss |
| --- | --- | --- |
| Nc1ccccc1NC(=O)c1ccc(CNc2nccc(-c3cccnc3)n2)cc1 | 2.43 µM (active) |  |
| NS(=O)(=O)OC[C@@H]1C[C@@H](n2ccc3c(N[C@H]4CCc5ccccc54)ncnc32)C[C@@H]1O | 1.72 µM (active) |  |
| Cc1nc(Nc2ncc(C(=O)Nc3c(C)cccc3Cl)s2)cc(N2CCN(CCO)CC2)n1 | 13.7 µM (active) |  |
| COCCOc1nc(-c2ccc(Cl)c(Cl)c2)n(-c2ccc(NC(=O)CCl)cc2)n1 | 5.44 µM (active) |  |
| Cc1cnc(Nc2ccc(F)cc2Cl)nc1-c1c[nH]c(C(=O)NC(CO)c2cccc(Cl)c2)c1 (stereo not given) | inactive |  |
| Cc1nc(Nc2n[nH]c3c2CN(C(=O)NC(CN(C)C)c2ccccc2)C3(C)C)c2sccc2n1 (stereo not given) | 4.32 µM (active) |  |
| Cc1csc(NC(=O)c2sc3nc4c(c(C(F)(F)F)c3c2N)CCC4)n1 | 2.17 µM (active) |  |
| CC(C)n1c(/C=C/[C@@H](O)C[C@@H](O)CC(=O)O)c(-c2ccc(F)cc2)c2ccccc21 | 5.44 µM (active) |  |
| CCOc1cc2ncc(C#N)c(Nc3ccc(F)c(Cl)c3)c2cc1NC(=O)/C=C/CN(C)C | 24.3 µM (active) |  |
| COc1ccc2c(c1)c(CC(=O)O)c(C)n2C(=O)c1ccc(Cl)cc1 | inactive |  |
| CCCC(Nc1nc(-c2ccc(NC(=O)NCC)c(OC)c2)ncc1C)c1cccnc1 (stereo not given) | 0.193 µM (active) |  |
| CNCc1ccc(-c2[nH]c3cc(F)cc4c3c2CCNC4=O)cc1 | inactive |  |
| O=C(CCCCCCC(=O)Nc1ccccc1)NO | 3.06 µM (active) |  |
| Cn1cnc([N+](=O)[O-])c1Sc1ncnc2nc[nH]c12 | 15.3 µM (active) |  |
| OC[C@H]1O[C@@H](n2cnc3c(=S)nc[nH]c32)[C@H](O)[C@@H]1O | 4.85 µM (active) |  |
| N=C(N)c1ccc(OCCCCCOc2ccc(C(=N)N)cc2)cc1 | inactive |  |
| CC(Oc1ccc2[nH]nc(/C=C/c3cnn(CCO)c3)c2c1)c1c(Cl)cncc1Cl (stereo not given) | 4.32 µM (active) |  |
| NC(=O)c1cnc(-c2ccc(C3(N)CCC3)cc2)c(-c2ccccc2)c1 | 24.3 µM (active) |  |
| CN(C[C@@H]1COCCO1)S(=O)(=O)Nc1ccc2ccc3ncc(-c4cnn(C)c4)cc3c(=O)c2c1 | inactive |  |
| Nc1nccc(Oc2ccc(NC(=O)c3c[nH]cc(-c4ccc(F)cc4)c3=O)cc2F)c1Cl | 34.3 µM (active) |  |

| SMILES | Potency | activity change, negative = viability loss |
| --- | --- | --- |
| NCCOc1cc(C(=O)Nc2cc(OCCN)c3ccccc3n2)nc(C(=O)Nc2cc(OCCN)c3ccccc3n2)c1 | inactive |  |
| C#C[C@]1(O)CC[C@H]2[C@@H]3CCC4=CC(=O)CC[C@@H]4[C@H]3CC[C@@]21CC | inactive |  |
| CNc1nc(Nc2ccc(C(=O)N3CCOCC3)cc2OC)ncc1Cl | inactive |  |
| O=c1c(-c2ccc(O)cc2)coc2cc(O)cc(O)c12 | 17.2 µM (active) |  |
| COc1cc2c(cc1-c1c(C)noc1C)ncc1[nH]c(=O)n(C(C)c3ccccn3)c12 (stereo not given) | 2.17 µM (active) |  |
| CC[C@@]1(O)C(=O)OCc2c1cc1n(c2=O)Cc2cc3c(CN(C)C)c(O)ccc3nc2-1 | 0.193 µM (active) |  |
| NC1(c2ccc(-c3nc4ccn5c(=O)[nH]nc5c4cc3-c3ccccc3)cc2)CCC1 | inactive |  |
| Cc1nc(N)sc1-c1ccnc(Nc2ccc(N3CCOCC3)cc2)n1 | 9.68 µM (active) |  |
| CN1C(=O)C(Cc2c[nH]c3ccccc23)NC1=S (stereo not given) | inactive |  |
| CN(NC(=O)CC(=O)NN(C)C(=S)c1ccccc1)C(=S)c1ccccc1 | 0.611 µM (active) |  |
| CC[C@H](Nc1ncnc2nc[nH]c12)c1nc2cccc(F)c2c(=O)n1-c1ccccc1 |  | 8.76% [at 10.7 µM] (inactive) |
| CCN(CC)CCNC(=O)c1c(C)[nH]c(/C=C2\C(=O)Nc3ccc(F)cc32)c1C | 25.1 µM (active) |  |
| COc1cccc2c1C(=O)c1c(O)c3c(c(O)c1C2=O)C[C@@](O)(C(=O)CO)C[C@@H]3O[C@H]1C[C@H](N)[C@H](O[C@@H]2CCCCO2)[C@H](C)O1 | 7.69 µM (active) |  |
| Cc1ccc(C(=O)Nc2ccc(CN3CCN(C)CC3)c(C(F)(F)F)c2)cc1C#Cc1cnc2[nH]ncc2c1 | 0.306 µM (active) |  |
| CCCCc1oc2ccc(NS(C)(=O)=O)cc2c1C(=O)c1ccc(OCCCN(CCCC)CCCC)cc1 | 24.3 µM (active) |  |
| Cc1cnc(Nc2ccc(OCCN3CCCC3)cc2)nc1Nc1cccc(S(=O)(=O)NC(C)(C)C)c1 | 8.63 µM (active) |  |
| C1CCC(C(CC2CCCCN2)C2CCCCC2)CC1 (stereo not given) | 24.3 µM (active) |  |
| CCC1C(=O)N(C)c2cnc(Nc3ccc(C(=O)NC4CCC(N5CCN(CC6CC6)CC5)CC4)cc3OC)nc2N1C(C)C (stereo not given) | 1.22 µM (active) |  |
| COc1ccc2cc3[n+](cc2c1OC)CCc1cc2c(cc1-3)OCO2 | inactive |  |
| CC[C@]1(O)C[C@H]2CN(CCc3c([nH]c4ccccc34)[C@@](C(=O)OC)(c3cc4c(cc3OC)N(C=O)[C@H]3[C@@](O)(C(=O)OC)[C@H](OC(C)=O)[C@]5(CC)C=CCN6CC[C@]43[C@@H]65)C2)C1 | 0.432 µM (active) |  |
